According to PubChem BioAssay:

Assays:
[1] = tested on: Botulinum neurotoxin type F light chain protease (Clostridium botulinum); test: Clostridium botulinum type F light chain protease inhibitors, microsphere substrate cleavage, validation (AID 588459); details: multiplex microsphere protease substrate cleavage assay, flow cytometry; at 10 µM; active compounds read high
[2] = biological target: Botulinum neurotoxin type A (Clostridium botulinum) (UniProt P0DPI0); test: BoNT/A light chain protease inhibitors, biochemical, multiplex microsphere flow cytometry, validation set (AID 588460); details: at 10 µM, active compounds read high
Chain of Botulinum neurotoxin type A (Clostridium botulinum) (P0DPI0 whole entry, looked up): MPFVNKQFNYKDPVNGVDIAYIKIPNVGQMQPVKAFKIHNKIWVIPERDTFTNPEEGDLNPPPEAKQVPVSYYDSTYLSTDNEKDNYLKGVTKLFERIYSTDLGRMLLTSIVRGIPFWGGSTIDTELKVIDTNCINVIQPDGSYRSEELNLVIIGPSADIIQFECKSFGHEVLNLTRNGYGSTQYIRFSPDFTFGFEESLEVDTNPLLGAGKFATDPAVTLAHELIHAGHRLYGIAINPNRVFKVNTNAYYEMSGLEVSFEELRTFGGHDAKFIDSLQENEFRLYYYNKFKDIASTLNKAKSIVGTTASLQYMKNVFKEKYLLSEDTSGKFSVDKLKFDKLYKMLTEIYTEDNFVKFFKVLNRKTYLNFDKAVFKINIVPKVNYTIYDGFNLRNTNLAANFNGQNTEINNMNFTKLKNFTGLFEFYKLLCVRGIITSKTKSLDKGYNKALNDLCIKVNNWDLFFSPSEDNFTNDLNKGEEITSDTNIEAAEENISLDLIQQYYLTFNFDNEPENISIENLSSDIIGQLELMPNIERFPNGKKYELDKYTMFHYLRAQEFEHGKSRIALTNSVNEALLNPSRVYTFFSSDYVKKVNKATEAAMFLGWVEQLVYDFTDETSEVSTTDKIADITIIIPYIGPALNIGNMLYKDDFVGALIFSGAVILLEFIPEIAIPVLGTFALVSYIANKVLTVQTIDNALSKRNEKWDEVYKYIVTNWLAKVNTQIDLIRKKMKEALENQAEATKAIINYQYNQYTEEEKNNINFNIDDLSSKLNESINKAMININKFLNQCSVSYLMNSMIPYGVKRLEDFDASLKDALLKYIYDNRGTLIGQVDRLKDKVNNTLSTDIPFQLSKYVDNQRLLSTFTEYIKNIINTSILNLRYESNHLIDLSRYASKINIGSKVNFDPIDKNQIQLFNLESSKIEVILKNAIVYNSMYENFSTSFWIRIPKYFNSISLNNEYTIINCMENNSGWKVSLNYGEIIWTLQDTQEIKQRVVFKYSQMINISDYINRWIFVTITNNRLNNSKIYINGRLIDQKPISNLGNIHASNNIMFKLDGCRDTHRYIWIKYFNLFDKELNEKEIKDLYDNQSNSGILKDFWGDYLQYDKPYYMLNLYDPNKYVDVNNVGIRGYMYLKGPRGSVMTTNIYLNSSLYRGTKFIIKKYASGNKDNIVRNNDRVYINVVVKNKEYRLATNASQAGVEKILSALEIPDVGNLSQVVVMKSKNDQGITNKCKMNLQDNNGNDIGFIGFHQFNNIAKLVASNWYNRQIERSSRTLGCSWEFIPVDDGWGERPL

[3] = biological target: Lethal factor (Bacillus anthracis) (UniProt P15917); test: Bacillus anthracis lethal factor inhibition, microsphere flow cytometry protease assay, validation at 10 µM (AID 588461); details: multiplex microsphere protease cleavage assay, active compounds read high
Chain of Lethal factor (Bacillus anthracis) (P15917 whole entry, looked up): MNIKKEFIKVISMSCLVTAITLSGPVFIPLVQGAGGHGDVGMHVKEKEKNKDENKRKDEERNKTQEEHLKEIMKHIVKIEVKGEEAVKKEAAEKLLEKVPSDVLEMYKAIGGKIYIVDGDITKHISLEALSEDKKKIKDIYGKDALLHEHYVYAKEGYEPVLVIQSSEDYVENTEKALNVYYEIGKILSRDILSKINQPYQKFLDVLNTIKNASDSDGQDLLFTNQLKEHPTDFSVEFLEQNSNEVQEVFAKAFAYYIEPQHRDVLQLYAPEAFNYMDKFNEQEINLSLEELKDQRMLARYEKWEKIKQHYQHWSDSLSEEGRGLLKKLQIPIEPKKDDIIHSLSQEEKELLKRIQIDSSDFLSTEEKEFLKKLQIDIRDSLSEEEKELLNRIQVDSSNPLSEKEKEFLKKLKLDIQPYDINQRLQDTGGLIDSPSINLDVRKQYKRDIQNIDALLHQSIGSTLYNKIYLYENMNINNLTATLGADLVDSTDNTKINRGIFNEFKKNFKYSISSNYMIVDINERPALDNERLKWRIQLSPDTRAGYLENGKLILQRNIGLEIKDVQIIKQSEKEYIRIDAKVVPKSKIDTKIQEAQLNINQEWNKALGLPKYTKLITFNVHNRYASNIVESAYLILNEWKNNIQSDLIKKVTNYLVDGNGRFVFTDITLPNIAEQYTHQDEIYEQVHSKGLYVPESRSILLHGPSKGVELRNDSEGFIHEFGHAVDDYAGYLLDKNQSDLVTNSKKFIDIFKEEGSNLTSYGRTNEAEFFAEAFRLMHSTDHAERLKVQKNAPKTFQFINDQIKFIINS

Measured: inhibition

Cc1c(CCOC(=O)CC23CC4CC(CC(C)(C4)C2)C3)sc[n+]1Cc1ccc([N+](=O)[O-])cc1
inactive: [1] -3.1% | [2] 1.6% | [3] -4.8%

Cc1nonc1CN(C)C(=O)c1ccc(OC2CCN(Cc3ccccn3)CC2)cc1
inactive: [1] 0% | [2] -1.4% | [3] -0.2%

CC(=O)Oc1cc2oc(=O)cc(C)c2cc1OC(C)=O
inactive: [1] -1.8% | [2] -0.8% | [3] 1.8%

CN(C)c1ccc(Nc2c3c4c(cccc4n(C)c2=O)C(=O)c2ccccc2-3)cc1
inactive: [1] -13.5% | [2] -3.2% | [3] -18.1%

CC1Cc2ccccc2N1NC(=O)c1ccc(Cl)c(S(N)(=O)=O)c1 (stereo not given)
inactive: [1] 1.4% | [2] 0.7% | [3] -0.2%

CC(=O)CCc1c(C)c2cccc(C)c2[nH]c1=O
inactive: [1] 4.3% | [2] 0.8% | [3] -3.4%

CC(C)=CC/C=C1\CCC(C(=O)O)C(C(=O)O)C1 (stereo not given)
inactive: [1] -1.1% | [2] -1.6% | [3] -3.4%

Cc1ccc(O)c(CCc2ccccc2)n1
inactive: [1] 1.3% | [2] 0.5% | [3] -5.5%

COc1ccccc1C(CCN(Cc1ccccc1)C(C)=O)c1ccco1 (stereo not given)
inactive: [1] -6.5% | [2] -1.3% | [3] -0.5%

Cc1[nH]c2ccccc2c1C(=O)C(=O)NCc1ccco1
inactive: [1] 0.1% | [2] -0.7% | [3] -5.5%

NC(=O)c1cnccn1
inactive: [1] 0.4% | [2] 0.7% | [3] 5.7%

CCc1cc(=O)oc2cc(OCC=C(C)C)ccc12
inactive: [1] 2% | [2] 0.5% | [3] 0.2%

O=c1c2ccccc2nc2n1CCCN2
inactive: [1] -4.6% | [2] -2.9% | [3] -7.9%

Cc1oc2c(O)c(O)ccc2c(=O)c1-c1ccccc1
inactive: [1] 1.6% | [2] 0.4% | [3] 2%

CC(C)NCC(O)COc1ccc(CCOCC2CC2)cc1 (stereo not given)
inactive: [1] -0.9% | [2] -3.6% | [3] 1.3%

C/C(=N\NC(=O)c1ccccc1[N+](=O)[O-])c1ccc(Br)s1
inactive: [1] 1.5% | [2] 1.6% | [3] 5.5%

O=c1[nH]c(=O)n([C@H]2C[C@H](O)[C@@H](CO)O2)cc1F
inactive: [1] 1.7% | [2] 1.3% | [3] 1.1%

Cc1cccc(CN2CCN(C(c3ccccc3)c3ccc(Cl)cc3)CC2)c1 (stereo not given)
inactive: [1] -0.2% | [2] -2% | [3] -9.2%

COc1ccc(-c2nnc(-c3cc4c(ccc5ccccc54)oc3=O)o2)cc1
inactive: [1] -0.8% | [2] 0.4% | [3] -1.7%

COc1ccc(O)c(C(=O)/C=C/c2cc3ccccc3o2)c1
inactive: [1] -0.1% | [2] 0% | [3] -3.5%

COc1cccc(OC)c1C(=O)NCCSC1CCCCC1
inactive: [1] 1.4% | [2] 0% | [3] 5.6%

Fc1ccc(C(c2ccc(F)cc2)N2CCN(C/C=C/c3ccccc3)CC2)cc1
inactive: [1] -5.9% | [2] -1.8% | [3] -5.7%

Cc1[nH]c2ccccc2c1C(=O)CN1CCCC1
inactive: [1] 0.8% | [2] 0.2% | [3] -1.1%

Cc1nc2c(c3c1[nH]c1ccccc13)C(=O)CC(C)(C)C2
inactive: [1] 2.1% | [2] 0.3% | [3] 6%

Cn1nc(-c2ccccn2)nc2c(=O)n(C)c(=O)nc1-2
inactive: [1] -0.9% | [2] 2.9% | [3] -13%

Cc1oncc1C(=O)Nc1ccc(C(F)(F)F)cc1
inactive: [1] 0.9% | [2] 0.7% | [3] 2.2%

CC(C)(Oc1ccc(CCNC(=O)c2ccc(Cl)cc2)cc1)C(=O)O
inactive: [1] -1.2% | [2] 0.1% | [3] 8.7%

CCN(CC)C(=O)N1CCN(C)CC1
inactive: [1] -3.4% | [2] -0.7% | [3] 4.2%

Clc1cc(-c2ccc(/C=N/n3cnnc3)o2)ccc1Br
inactive: [1] -3.6% | [2] -0.3% | [3] 0.9%

COC(=O)c1cc(=O)c2ccc(OC)cc2o1
inactive: [1] -4.1% | [2] -0.9% | [3] 2.2%
